High-throughput results deposited in PubChem by National Center for Advancing Translational Sciences (NCATS).
Rab9 prom act = activators of Rab9 promoter. Potency, µM (highest dose often 9.22 µM), for the others: top-dose activation, negative = inhibition, actives largely listed as activators. AID 485297. actives 2.8% (n = 320,000). Huh7 Rab9 promoter-luciferase reporter, luminescence, 24 h; further: % of control where 0% means no effect; nearly all actives have a fitted effect of over 60% in size
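Measured in stably transfected Huh7 cells bearing a Rab9 promoter–luciferase construct: 24 h compound treatment at 37 °C, followed by luminescence detection.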
FLuc counter = inhibits or activates purified firefly luciferase, miR-21 counter-screen; P08659; Potency, µM (top dose mostly 57.5 µM), without a hit: top-dose activity change, negative = inhibition, usual class: inhibitors; actives 6.9% (n = 360,000); purified FLuc, Km substrates, luminescence inhibition;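 further: plate controls were vehicle for no effect and reference inhibitor for full effect; nearly all actives have a fitted effect of over 55% in size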
Target sequence (P08659 whole entry, looked up): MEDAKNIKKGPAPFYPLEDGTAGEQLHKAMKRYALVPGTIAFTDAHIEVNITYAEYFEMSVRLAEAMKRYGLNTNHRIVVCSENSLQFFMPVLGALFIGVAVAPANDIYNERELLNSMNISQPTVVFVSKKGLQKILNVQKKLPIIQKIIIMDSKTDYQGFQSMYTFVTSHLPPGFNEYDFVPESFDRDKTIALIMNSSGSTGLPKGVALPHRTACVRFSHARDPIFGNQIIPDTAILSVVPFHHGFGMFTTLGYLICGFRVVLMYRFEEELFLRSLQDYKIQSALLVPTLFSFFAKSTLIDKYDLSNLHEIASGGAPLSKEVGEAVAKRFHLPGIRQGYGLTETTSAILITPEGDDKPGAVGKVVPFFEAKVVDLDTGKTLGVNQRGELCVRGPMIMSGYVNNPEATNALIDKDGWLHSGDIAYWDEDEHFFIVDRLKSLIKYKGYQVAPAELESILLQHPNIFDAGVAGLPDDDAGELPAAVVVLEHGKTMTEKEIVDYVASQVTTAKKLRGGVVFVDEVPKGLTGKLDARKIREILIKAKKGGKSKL
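Purified P. pyralis luciferase (10nM final) with 10uM D-luciferin and 10uM ATP (Km levels) in 50mM Tris acetate pH 7.5, 10mM Mg acetate, 0.01% Tween-20, 0.05% BSA; qHTS 6-point titration, ~60 µM downward; luminescence read.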
ELG1 DNA repair = blocks ELG1-dependent DNA repair in HEK293T cells. Potency, µM (doses to about 46.1 µM), without a hit: top-dose activity change, negative = inhibition, most hits filed as inhibitors. HEK293T ELG1-luciferase reporter, luminescence, 16 h; DNA damage induced by 5-fluorouridine. actives 2.3% (n = 330,000); further: on the % scale 0 is the no-effect control and ±100 the full control effect; nearly all actives have a fitted effect of over 55% in size
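5-Fluorouridine DNA damage + compound/DMSO, 2,000 cells/well, 16 h, 37 °C/5% CO2. ONE-Glo, 30 min RT, luminescence. Readout = decrease in reporter signal.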
NPC1 promoter act = activates the NPC1 promoter; Huh7 NPC1 promoter luciferase reporter, 24 h; Potency, µM (top dose mostly 9.22 µM), inactives show at the top dose activation, hits mostly activators; actives 2.4% (n = 320,000); AID 485313; further: % of control where 0% means no effect; nearly all actives have a fitted effect of over 60% in size
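Luminescence read-out of NPC1 promoter-driven luciferase in stably transfected Huh7 cells; compounds delivered in DMSO and left 24 h at 37C, 5% CO2, qHTS titration format.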
ELG1 genotox = genotoxicity induction in ELG1-luciferase HEK293T cells. HEK293T ELG1-luciferase reporter, luminescence, 16 h. Potency, µM (doses to about 46 µM), inactives show at the highest dose activity change, positive = activation, hits mostly activators. actives 1.3% (n = 330,000). AID 504466; further: % of control where 0% means no effect; nearly all actives have a fitted effect of over 60% in size
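Genotoxicity was scored as increased ELG1-luciferase reporter signal, measured by ONE-Glo luminescence (30 min, room temperature). Compound or vehicle exposure of the HEK293T reporter cells lasted 16 hr at 37°C.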
SMN2 splice enh = SMN2 splice variant enhancement | HEK293 SMN2-luciferase splicing reporter, luminescence, 30-36 h | Potency, µM (highest dose often 46.1 µM), for the others: top-dose activity change, positive = activation, usual class: activators | actives 2.8% (n = 210,000) | AID 1458; further: % of control where 0% means no effect; nearly all actives have a fitted effect of over 55% in size
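qHTS luciferase splicing reporter: luminescence rises when SMN2 exon 7 is included in transfected HEK293 cells. Compound exposure lasted 30-36 h at 37C, with 4.5 mM final sodium butyrate as control, followed by a ONE-Glo read.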
Numbers without * were called inactive; ? = inconclusive; nt = no result shown; [ ] = remark or other dose. A selection: hits, their analogues and other compounds. The true share with any hit is near 9.2%. The call rests on the fitted dose curve; in most records, active means well fitted curve in the direction sought with a large enough effect; inconclusive means small, poorly fitted or top-dose-only effect, or another doubt; inactive means no such curve, though single readings can be large; an effect the other way counts as inactive or inconclusive. Potency means the concentration at half of the fitted maximal effect.

SMILES	Rab9 prom act	FLuc counter	ELG1 DNA repair	NPC1 promoter act	ELG1 genotox	SMN2 splice enh
CCCCNC(=O)c1cc(-c2ccc3c(c2)OCO3)on1	2µM*	2.7µM*	?	3.5µM*	?	nt
CC(=O)Nc1ccc(NC(=O)C(C)Sc2nnc(C3CC3)n2-c2ccccc2)cc1 (stereo unspecified)	0%	3%	7%	-2%	0%	nt
COc1cc(C2CC(=O)N(CC(=O)Nc3ccccc3F)c3ccccc3S2)cc(OC)c1OC (stereo unspecified)	nt	-1%	nt	nt	nt	-34%
O=C(O)COc1ccccc1/C=N/NC(=O)c1ccc2c(c1)OCCO2	0%	1.5µM*	23%	0%	3%	nt
Cn1sc(NC(=O)c2ccccc2Cl)nc1=O	-1%	19µM*	38%	-8%	4%	?
CC1CCCCC1NC(=O)CN1CCC(NC(=O)c2cccc(F)c2)CC1 (stereo unspecified)	-3%	-2%	12%	1%	0%	nt
O=C(Nc1ccc(-c2nc3cc(NC(=O)c4ccccc4F)ccc3o2)cc1)c1ccccc1F	nt	-2%	nt	nt	nt	nt
COc1cc([N+](=O)[O-])ccc1N/C=C/C(=O)c1cccs1	1.1µM*	0.12µM*	?	0.5µM*	?	1.6µM*
CCC(=O)c1ccc(OCC(=O)Nc2nc(-c3cccnc3)cs2)cc1	-5%	-13%	?	0%	-6%	nt
COc1ccccc1-c1cc(C(=O)NCc2cccs2)no1	-5%	19µM*	?	13%	6%	-3%
NC(=S)Nc1cccc2[nH]ccc12	-1%	-4%	?	-1%	1%	12%
CC(=O)N1CCN(CC(=O)Nc2ccccc2C(=O)NCc2ccc(C)cc2)CC1	-3%	0%	-15%	-4%	-13%	nt
Cc1ccc(NC(=O)c2ccc(NC(=O)CCS(=O)(=O)c3cccs3)cc2)cc1F	nt	-2%	nt	nt	nt	11%
CCOc1ccccc1NC(=O)Nc1ccccn1	1%	-19%	3%	14%	-2%	nt
COC(=O)c1ccc2nc(Nc3nc4c(F)cc(F)cc4s3)sc2c1	-25%	5.4µM*	?	-16%	?	-85%
Cc1cc2nc(N)sc2cc1C	nt	9.5µM*	nt	nt	nt	?
CCOc1ccc(OCC)c(-c2c(=O)n(OCc3ccc(C(C)(C)C)cc3)c3ccccc3[n+]2[O-])c1	-1%	8.5µM*	?	-5%	-6%	-6%
CCc1nnc(NC(=O)c2ccc(S(=O)(=O)N(C)c3ccccc3)cc2)o1	-7%	-17%	7.3µM*	-8%	-14%	-101%
Cc1nnc(NC(=O)c2nc(S(=O)(=O)Cc3ccccc3C)ncc2Cl)s1	-63%	-5%	21µM*	-57%	-21%	nt
CCOC(=O)N1CCC(N2Cc3cccc(C(=O)Nc4ccccc4OC)c3C2=O)CC1	-7%	-1%	-10%	-4%	-10%	nt
COc1ccc(CN(C(=O)c2oc3ccccc3c2C)C2CCS(=O)(=O)C2)cc1OC (stereo unspecified)	-1%	8%	?	-2%	-4%	11µM*
CCC(=O)OCC(=O)Nc1cc([N+](=O)[O-])ccc1Cl	16%	0%	0%	-8%	0%	6%
Cc1ccc(C)n1-c1nccc(-c2cccs2)n1	-7%	3%	7%	-7%	0%	-22%
COC(=O)c1sccc1NC(=O)Nc1cccc([N+](=O)[O-])c1	12%	6.7µM*	0%	-2%	7%	nt
C/C(=N\NC(=O)c1ccc(Cl)cc1)c1cccs1	0.32µM*	2.7µM*	?	0.56µM*	2.3µM*	3.5µM*
SMILES	Rab9 prom act	FLuc counter	ELG1 DNA repair	NPC1 promoter act	ELG1 genotox	SMN2 splice enh
CCOC(=O)N/N=C/c1c[nH]c2ccccc12	8%	?	?	-2%	8%	4%
c1ccc(CSc2nnc(Cc3ccccc3)o2)cc1	?	24µM*	?	19%	?	?
O=C(O)c1cccc(NC2=Nc3cccc4cccc2c34)c1	?	0.48µM*	?	0.45µM*	7.3µM*	nt
COc1ccc(-c2csc(NC(=O)c3c(OC)cccc3OC)n2)cc1	0%	0%	1%	-2%	2%	nt
COc1ccc(CC(=O)NNC(=O)CSc2ccc(C)cc2)cc1	-3%	5%	6%	-6%	4%	-10%
COc1ccc(CSc2nnc3[nH]c(=O)cc(N)n23)cc1	2%	?	-10%	-3%	6%	-6%
COc1ccc(-c2csc(NC(=O)CN3C(=O)CCC3=O)n2)c(OC)c1	-1%	?	8%	-1%	1%	17%
Oc1c(C=Nc2ccccc2)sc2ccccc12	-4%	3%	4%	-4%	2%	nt
COc1cc(Cl)c(C)cc1NC(=O)c1ccc(NS(=O)(=O)c2ccc(F)c(F)c2)cc1	2%	0%	?	-8%	-9%	-18%
O=C(CSc1nnc(CNC(=O)c2c(F)cccc2F)o1)c1ccccc1	0%	-9%	6%	-2%	-3%	nt
OCC1OC([S-])[C@H](O)C(O)C1O.[Au+] (stereo partly specified)	nt	nt	nt	nt	nt	-7%
CCOc1ccc(C(=O)Nc2nnn(CC)n2)cc1	4µM*	12µM*	?	4µM*	10µM*	nt
CCN(CC)c1ccc(C(=O)NNC(=O)c2cccn2C)cc1	3.5µM*	?	?	?	?	nt
Cc1[nH]c2ccccc2c1/C=N/Nc1nc(Nc2ccccc2)nc(N2CCOCC2)n1	0%	4.8µM*	23µM*	13%	-10%	-8%
N#C/C(=C\c1ccc(-c2ccc(Br)cc2)o1)C(=O)Nc1ccccc1O	nt	-2%	nt	nt	nt	-2%
CN1Cc2sc(NC(=S)NC(=O)c3ccccc3)c(C#N)c2CC1(C)C	9%	13µM*	?	8%	?	nt
Cc1noc(C)c1CSCC(=O)Nc1nnc(CC(C)C)s1	0%	5%	6%	1%	0%	nt
Cc1ccc(NC(=O)CSc2nc(N)c3cc4c(nc3n2)CCCC4)cc1	15%	2.1µM*	9%	17%	1%	4%
O=C(Nc1nc2ccccc2s1)NC1CCCCC1	0.63µM*	1.9µM*	?	1.4µM*	?	nt
CN1CCN(c2ccccc2/C=C2/C(=O)Nc3ccccc32)CC1	-11%	-2%	0%	-1%	-11%	nt
CN1C2CCC1/C(=C/c1cccn1C)C(=O)/C2=C\c1cccn1C	-1%	1%	?	-2%	-10%	-50%
